Screening results (PubChem BioAssay)
In the library only some 2.1% were active in any assay of this set; here they are far more common.
LMP1 NFkB inh: inhibitors of Epstein-Barr LMP1-induced NF-kappaB reporter; LMP1-induced NF-kappaB luciferase reporter cells, luminescence; inhibition, % at 12.5 µM; actives 0.69% (n = 350,000); AID 504558; in the data active means inhibition above about 41%;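 further: 0% = neutral control wells and 100% = reference inhibitor control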
aSyn 5UTR inh: MLPCN primary screen, SNCA 5' untranslated region; alpha-synuclein 5'UTR reporter, inhibitor activity; inhibition, % (tested at 7.5 µM); actives 0.82% (n = 300,000); AID 1813; in the data active means inhibition above about 60%;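 further: H4 neuroglioblastoma cells stably carrying SNCA 5'UTR luciferase fusion; 0% = DMSO wells and 100% = positive control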
PAX8 inh HTS: inhibitors of PAX8 transcriptional activity in RMG-I cells. RMG-I TPO-luciferase reporter, SteadyGlo, 24 h. inhibition, % at 12.6 µM. actives 1.2% (n = 360,000);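 active means mean replicate inhibition at least 60% with every replicate also reaching 60%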;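 further: luciferase light reporting Pax8 driven TPO promoter activity; plate controls were median of neutral control wells for no effect and mitoxantrone controls for full effect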
Shn3 3UTR inh: reduces Shn3 3'UTR luciferase signal in osteoblasts; actives 0.52% (n = 360,000); inhibition, % at 12.5 µM; Clone20 osteoblast Shn3 3'UTR firefly luciferase, 24 h;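 active means mean inhibition of at least 75% with every replicate also reaching 75%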;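 further: 0% = median of neutral control wells and 100% = pilot-screen positive control compound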
MITF TRPM1 inh: MITF TRPM1 promoter inhibition in SK-MEL-5 cells; SK-MEL-5 TRPM1 promoter luciferase, 24 h; inhibition, % at 12.5 µM; actives 0.83% (n = 330,000);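 active means mean inhibition across replicates of 60% or more, whatever share of single replicates reaches that level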
Numbers without * were called inactive; u = inconclusive; x = not tested or not shown.

SMILES | LMP1 NFkB inh | aSyn 5UTR inh | PAX8 inh HTS | Shn3 3UTR inh | MITF TRPM1 inh
C[C@H](CO)N1C[C@H](C)[C@@H](CN(C)Cc2ccc(C(F)(F)F)cc2)OCCCC[C@H](C)Oc2ccc(NC(=O)c3ccccc3)cc2C1=O | x | x | 67* | x | x
O=C(Cn1c(=O)n(-c2ccc(F)cc2)c(=O)c2sccc21)NC1CCCCC1 | -4 | 7 | 19 | -25 | 3
C[C@@H]1CCCCO[C@H](CN(C)Cc2ccc(C(F)(F)F)cc2)[C@H](C)CN([C@H](C)CO)C(=O)c2cc(NC(=O)Nc3ccc4c(c3)OCO4)ccc2O1 | x | x | 67* | x | x
COc1ccc(C2=C(CN(C)C)C(c3ccccc3)c3ccccc3O2)cc1 (stereo not drawn) | 78* | 28 | x | -1 | 8
O=C1CC(Sc2nnc(-c3ccccc3)o2)C(=O)N1c1ccccc1 (stereo not drawn) | -5 | -15 | 72* | 32 | 3
Cc1ccc(C(=O)Nc2ccc3c(c2)OCCO3)c(Cl)c1 | 47* | 80* | 52 | 9 | 34
C/C(=N\NC(=O)c1ccc2c(c1)OCCO2)c1ccccc1 | 12 | 73* | -135 | 5 | -1
CC(=O)Nc1nc(NCc2ccccc2Cl)n(-c2ccccc2)n1 | -5 | 15 | 2 | 17 | -7
Cc1noc(C)c1COc1ccc(CC(=O)NCc2ccccc2)cc1 | 10 | 72* | 25 | 20 | -2
CCN1c2ccccc2NC2N=C(OC)C(c3ccccc3)C21 (stereo not drawn) | -10 | -31 | x | 47 | 87*
O=C(NCc1cccnc1)/C(=C\c1ccc(-c2cccc(Cl)c2)o1)S(=O)(=O)c1ccccc1 | -2 | -22 | x | 97* | 90*
O=C(COC(=O)c1ccc([N+](=O)[O-])o1)Nc1cccc(S(=O)(=O)N2CCCCC2)c1 | 2 | 14 | 7 | -10 | 0
COc1ccc(CNCCC(c2ccc(F)cc2)c2ccc(OC)cc2)cc1 (stereo not drawn) | 0 | 9 | 19 | 47 | 64*
CS(=O)(=O)c1ccc(S(=O)CC(=O)OCc2ccccc2)c([N+](=O)[O-])c1 (stereo not drawn) | 49* | -45 | 107* | 97* | 83*
O=C(NCCCN1CCOCC1)c1ccc(/C=C2\Oc3ccccc3N(Cc3ccccc3F)C2=O)cc1 | 0 | -40 | 17 | -18 | -20
COc1ccc(-c2cc(C(=O)NC3CC3)c3ccccc3n2)cc1 | -2 | -16 | -31 | -23 | -16
O=C(NCC1CCCCC1)[C@@H]1[C@@H](CO)[C@@H]2Cn3c(ccc(C4=CCCC4)c3=O)[C@H]1N2C(=O)CC1CC1 | x | x | -5 | x | x
COc1ccc(CN2CCC(n3nccc3NC(=O)C3CC3)CC2)cc1O | 2 | -1 | 6 | -3 | 2
Cc1ccc(S(=O)(=O)N(C)C[C@H]2OCCCC[C@H](C)Oc3ccc(N(C)C)cc3C(=O)N([C@H](C)CO)C[C@H]2C)cc1 | x | x | 20 | x | x
NC(=O)[C@H]1[C@@H]2C(=O)O[C@@H](c3ccccc3)[C@@H](c3ccccc3)N2[C@@H](c2ccccc2OCCO)[C@]12C(=O)Nc1ccc(C#CC3(O)CCCCCC3)cc12 | x | x | 103* | x | x
CC(C)Oc1ccc(C(CCN)C2CCCCC2)cc1 (stereo not drawn) | 6 | -10 | -6 | 77 | 88*
Cc1cc(NC(=O)CSc2nc3ccccc3c(=O)n2C2CCCC2)no1 | 14 | 86* | x | 14 | 22
CC(C)CC(=O)NC(=S)NNC(=O)c1ccc(NC(=O)C2CCCCC2)cc1 | 8 | 75* | 20 | 4 | -1
N#Cc1ccccc1COc1ccc(/C=C/C(=O)O)cc1 | 25 | 71* | -6 | 42 | 55
CC1CCN(CC(C)OC(=O)c2ccc3c(c2)OCCO3)CC1 (stereo not drawn) | 6 | 12 | -22 | -14 | -22
SMILES | LMP1 NFkB inh | aSyn 5UTR inh | PAX8 inh HTS | Shn3 3UTR inh | MITF TRPM1 inh
CCOC(=O)[C@]12CCCC=C1N(Cc1ccc(Cl)cc1Cl)C(=O)[C@H](CC(=O)NCCCN1CCCC1=O)C2 | x | x | -2 | x | x
C[C@H](CO)N1C[C@H](C)[C@H](CN(C)S(=O)(=O)c2ccc(Cl)cc2)OCCCC[C@H](C)Oc2ccc(NS(=O)(=O)c3ccccc3)cc2C1=O | x | x | 72* | x | x
Cc1ccc(S(=O)(=O)Nc2ccc3c(c2)C(=O)N([C@H](C)CO)C[C@H](C)[C@H](CN(C)C(=O)Nc2cccc4ccccc24)OCCCC[C@@H](C)O3)cc1 | -2 | x | 44 | -15 | x
Cc1ccccc1NC(=O)CSc1nc2ccccc2c2nc(CCn3cncc3C)nn12 | 7 | -1 | 25 | -8 | 0
CC(C)C(=O)N1CCN(c2ccc(NC(=O)c3ccc(Br)o3)cc2)CC1 | -9 | -14 | -14 | 3 | -14
C[C@H]1CN([C@@H](C)CO)C(=O)c2cccc(NC(=O)CCCCCC(=O)Nc3ccccc3N)c2O[C@@H]1CN(C)Cc1ccc(Cl)c(Cl)c1 | x | x | 65* | x | x
O=C(CCl)N1N=C(c2ccco2)CC1c1cccs1 (stereo not drawn) | 66* | -36 | x | -4 | 74*
Cc1ccc(/C=C2/NC(=O)N(c3ccccc3)C2=O)o1 | -16 | -105 | x | 34 | -30
NS(=O)(=O)OCCCc1ccccc1 | -2 | 6 | 16 | -7 | -8
CCOc1cc(CNc2ccc3c(c2)OCCO3)cc(Br)c1OCC | 28 | 97* | x | 64 | 47
CCc1ccccc1-n1ncc(C(=O)Nc2ccc(OC)cc2)c1C | 79* | x | -110 | -40 | -82
CN(Cc1ccccc1)C(=O)c1cccc(NC(=O)Cc2ccc([N+](=O)[O-])cc2)c1 | 2 | x | 15 | 88* | 17
O=[N+]([O-])c1ccc(N2CCN(Cc3ccccc3)CC2)s1 | -2 | 2 | 10 | 25 | -10
Cc1cccc(NC(=O)CSc2nc(C)c(CC(=O)c3ccc(Br)cc3)c(C)c2C#N)c1C | -6 | u | x | 49 | 76*
Cc1ccc(CN2CCN(Cc3cc4ccccc4o3)CC2CCO)cc1 (stereo not drawn) | -1 | 9 | -37 | 5 | 2
N/C(=N\OC(=O)c1cccc(Cl)c1)c1ccccn1 | 17 | 21 | 13 | 20 | -3
O=C(N/N=C/c1ccc[nH]1)c1ccc(COc2cccc3cccnc23)cc1 | 47* | 104* | 79* | 90* | 46
COCC(=O)N1CC2(C1)[C@H](c1ccccc1)[C@@H](CO)N2C(=O)c1cccnc1 | x | x | 1 | x | x
COCCNC(=O)Cc1cn(C)c2ccccc12 | -14 | 2 | x | -27 | 0
Cc1sc2ncnc(N/N=C/c3ccccc3O)c2c1C | 43* | 106* | 5 | 86* | 17
CO[C@@H]1CN(C)C(=O)c2ccc(NC(=O)C3CC3)cc2OC[C@@H](C)N(S(=O)(=O)c2ccc(Cl)cc2)C[C@H]1C | x | x | -5 | x | x
CC1(C)Cc2c(sc(NC(=O)COc3cccc4ccccc34)c2C#N)C(C)(C)N1 | -63 | 72* | 11 | 14 | 37
Cc1cc(C(=O)COc2cccnc2[N+](=O)[O-])c(C)n1-c1ccccc1 | u | 100* | 13 | 90* | 68*
Cc1cccc(NC(=O)c2onc3c2CCCC3)c1C | -17 | -162 | x | -37 | -85
CC1(C)Cc2c(sc(NC(=O)c3ccc(C(=O)c4ccccc4)cc3)c2C(N)=O)C(C)(C)N1 | -7 | 48 | 35 | 36 | 39
COc1ccc(NC(=O)Nc2ccc3c(c2)CC(=O)N([C@H](C)CO)C[C@H](C)[C@@H](CN(C)Cc2ccc(C(F)(F)F)cc2)O3)cc1 | x | x | 67* | x | x
CN1c2ccccc2C(C)(C)C12C=Nc1c(ccc3ccccc13)O2 (stereo not drawn) | -11 | -40 | x | -29 | 11
CNCc1ccccc1Sc1ccc(O)c(O)c1 | -4 | 26 | 76* | 10 | 18
